The whole screen tested about 5,500 compounds, of which about 2,000 (36%) were called active. Inconclusive results (about 18%) are left out. Rule as the data show it: active = normalized growth mostly below about 0.91 (no sharp cut-off); inconclusive = no clear call, values can overlap the other calls; inactive = mostly above about 0.92. The list shows a part of the results.
Test: chemical genetic growth profiling, strain panel (AID 1159580);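 also: tested at 20 µM; growth read once vehicle control cultures reached saturation at 30 °C; 1 = growth at the plate median or of vehicle wells; lower values mean less growth of the strain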
Details: S. cerevisiae deletion strains, growth OD

Measured: normalized growth

CC(=O)NC(C(=O)O)C(C)(C)SN=O (centres undefined)
inactive: locus YAL013W, strain DEP1, stronger effect = lower value 1.02 | locus YAL021C, strain ccr4, stronger effect = lower value 1.01 | locus YAL026C, strain drs2, stronger effect = lower value 0.992 | locus YAL030W, strain snc1, stronger effect = lower value 0.991 | locus YBL061C, strain skt5, stronger effect = lower value 0.984 | locus YBR009C, strain hhf1, stronger effect = lower value 1 | locus YBR021W, strain FUR4, stronger effect = lower value 0.977 | locus YBR023C, strain chs3, stronger effect = lower value 0.994 | locus YBR171W, strain sec66, stronger effect = lower value 0.993 | locus YBR229C, strain ROT2, stronger effect = lower value 1.01 | locus YBR231C, strain swc5, stronger effect = lower value 0.996 | locus YBR279W, strain paf1, stronger effect = lower value 0.986 | locus YCL011C, strain gbp2, stronger effect = lower value 0.996 | locus YCL016C, strain dcc1, stronger effect = lower value 0.985 | locus YCL029C, strain bik1, stronger effect = lower value 0.981 | locus YCL061C, strain MRC1, stronger effect = lower value 0.999 | locus YCL069W, strain vba3, stronger effect = lower value 0.991 | locus YCR088W, strain abp1, stronger effect = lower value 0.983 | locus YDL005C, strain med2, stronger effect = lower value 0.977 | locus YDL035C, strain GPR1, stronger effect = lower value 1 | locus YDL040C, strain nat1, stronger effect = lower value 0.996 | locus YDL074C, strain BRE1, stronger effect = lower value 1.06 | locus YDL101C, strain DUN1, stronger effect = lower value 1 | locus YDL134C, strain PPH21, stronger effect = lower value 1.01 | locus YDL185W, strain tfp1, stronger effect = lower value 0.98 | locus YDL192W, strain arf1, stronger effect = lower value 0.999 | locus YDR001C, strain nth1, stronger effect = lower value 0.984 | locus YDR069C, strain doa4, stronger effect = lower value 0.984 | locus YDR101C, strain arx1, stronger effect = lower value 1 | locus YDR137W, strain rgp1, stronger effect = lower value 1.04 | locus YDR150W, strain NUM1, stronger effect = lower value 0.978 | locus YDR159W, strain sac3, stronger effect = lower value 0.997 | locus YDR162C, strain NBP2, stronger effect = lower value 1.03 | locus YDR195W, strain ref2 0.949 | locus YDR297W, strain sur2, stronger effect = lower value 0.98 | locus YDR318W, strain mcm21, stronger effect = lower value 1 | locus YDR334W, strain swr1, stronger effect = lower value 0.976 | locus YDR335W, strain msn5, stronger effect = lower value 0.982 | locus YDR388W, stronger effect = lower value 1 | locus YDR392W, strain spt3, stronger effect = lower value 0.98 | locus YDR502C, strain sam2, stronger effect = lower value 1 | locus YEL003W, strain gim4, stronger effect = lower value 0.988 | locus YEL037C, strain rad23, stronger effect = lower value 0.984 | locus YEL061C, strain CIN8 (second series), stronger effect = lower value 0.989 | locus YEL061C, strain CIN8, stronger effect = lower value 1 | locus YER015W, strain faa2, stronger effect = lower value 0.996 | locus YER016W, strain bim1, stronger effect = lower value 0.991 | locus YER110C, stronger effect = lower value 0.984 | locus YER111C, strain swi4, stronger effect = lower value 0.981 | locus YER155C, strain BEM2 (second series), stronger effect = lower value 0.989 | locus YER155C, strain BEM2, stronger effect = lower value 1 | locus YER167W, strain BCK2, stronger effect = lower value 0.995 | locus YFR010W, strain ubp6, stronger effect = lower value 0.976 | locus YGL078C, strain dbp3, stronger effect = lower value 0.99 | locus YGL086W, strain mad1, stronger effect = lower value 0.988 | locus YGL167C, strain pmr1, stronger effect = lower value 0.99 | locus YGL173C, strain kem1, stronger effect = lower value 0.995 | locus YGL227W, strain vid30, stronger effect = lower value 0.992 | locus YGL240W, strain doc1, stronger effect = lower value 0.989 | locus YGL248W, strain PDE1, stronger effect = lower value 1.01 | locus YGL253W, strain hxk2, stronger effect = lower value 0.983 | locus YGR078C, strain PAC10, stronger effect = lower value 1.02 | locus YGR135W, strain pre9, stronger effect = lower value 1 | locus YGR229C, strain SMI1, stronger effect = lower value 1.05 | locus YGR252W, strain gcn5, stronger effect = lower value 1.01 | locus YHR013C, strain ard1, stronger effect = lower value 0.972 | locus YHR027C, strain rpn1, stronger effect = lower value 1.01 | locus YHR030C, strain SLT2, stronger effect = lower value 1 | locus YHR079C, strain IRE1 (second series), stronger effect = lower value 0.999 | locus YHR094C, strain hxt1, stronger effect = lower value 0.98 | locus YHR129C, strain ARP1, stronger effect = lower value 0.998 | locus YHR142W, strain chs7, stronger effect = lower value 0.978 | locus YHR200W, strain rpn10, stronger effect = lower value 0.992 | locus YIL066C, strain RNR3, stronger effect = lower value 1.01 | locus YIL073C, strain SPO22, stronger effect = lower value 0.913 | locus YIL125W, strain kgd1, stronger effect = lower value 0.99 | locus YIR030C, strain dcg1, stronger effect = lower value 1 | locus YJL092W, strain hpr5, stronger effect = lower value 0.983 | locus YJL095W, strain BCK1 (second series), stronger effect = lower value 0.989 | locus YJL095W, strain BCK1, stronger effect = lower value 1.07 | locus YJL115W, strain asf1, stronger effect = lower value 0.986 | locus YJL129C, strain trk1, stronger effect = lower value 0.995 | locus YJL134W, strain LCB3, stronger effect = lower value 1 | locus YJL154C, strain vps35, stronger effect = lower value 0.975 | locus YJL164C, strain tpk1, stronger effect = lower value 1 | locus YJL166W, strain qcr8, stronger effect = lower value 0.996 | locus YJL168C, strain set2, stronger effect = lower value 1.01 | locus YJL187C, strain SWE1 (second series), stronger effect = lower value 1 | locus YJL187C, strain SWE1, stronger effect = lower value 0.989
